Drawing on PubChem BioAssay (Tox21), this text covers Potency and activation for 29 compounds.

Values joined by “and” are separate entries in the source; they are usually repeats but may differ in a detail not shown here. Equal values may be shown once. Some structures have more than one record in an assay (separate samples or runs), and their calls can disagree. Active and inactive are the calls of the source. Unless noted, calls come from the whole dose curve; as a rule, active = well fitted curve in the direction sought with a large enough effect in the repeat runs; inconclusive = weak or mixed curves; inactive = no such curve, though single readings can be large; an effect the other way counts as inactive or inconclusive.

Test [1] is described as follows: qHTS assay to identify small molecule antagonists of the thyroid receptor (TR) signaling pathway - cell viability counter screen (AID 743064). Note: nearly all actives have a fitted effect of over 50% in size. Note: potency is the fitted concentration of half-maximal effect. Summed up:
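GH3.TRE-Luc rat pituitary cells carrying a TRE-luciferase reporter were treated with compound plus 1 nM T3 (final) for 23.5 h at 37 °C. Viability was then read in the same wells by CellTiter-Fluor fluorescence after a further 30 min.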

Test [2] is described as follows: qHTS assay to identify small molecule antagonists of the estrogen receptor alpha (ER-alpha) signaling pathway - cell viability counter screen (AID 743074; calls by dose curve; note: nearly all actives have a fitted effect of over 45% in size).
The target of test [3] is Estrogen receptor (Homo sapiens) (UniProt P03372). Nature of the test: qHTS assay to identify small molecule agonists of the estrogen receptor alpha (ER-alpha) signaling pathway (AID 743075; calls by dose curve; note: potency is the fitted concentration of half-maximal effect).
Test [4] has the same target. Nature of the test: qHTS assay to identify small molecule agonists of the estrogen receptor alpha (ER-alpha) signaling pathway using the BG1 cell line (AID 743079). Note: nearly all actives have a fitted effect of over 20% in size. Note: potency is the fitted concentration of half-maximal effect. Conditions: BG1Luc4E2 cells, ERE-luciferase agonist, 22 h; activation: at 70.3 µM (top of the series) unless noted.
A short description of test [5]: qHTS assay to identify small molecule antagonists of the estrogen receptor alpha (ER-alpha) signaling pathway using the BG1 cell line (AID 743080; calls by dose curve;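 note: BG1 cells stimulated with 17beta-estradiol alongside compound; nearly all actives have a fitted effect of over 25% in size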; note: potency is the fitted concentration of half-maximal effect). Summed up:
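Quantitative HTS on the Tox21 10K library: BG1 cells with endogenous ER-alpha and ERE-luciferase reporter, 17beta-estradiol stimulation, 21.5 h compound exposure, luminescence endpoint with parallel fluorescence cytotoxicity counter-read.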

Test [6] can be described thus: qHTS assay to identify small molecule antagonists of the estrogen receptor alpha (ER-alpha) signaling pathway using the BG1 cell line - cell viability counter screen (AID 743081).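 Note: compound given together with 17beta-estradiol as the ER stimulus; nearly all actives have a fitted effect of over 45% in size.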
The next test addresses Aromatase (Homo sapiens) (UniProt P11511). Nature of the test: qHTS assay to identify aromatase inhibitors (AID 743083). Note: nearly all actives have a fitted effect of over 55% in size. Note: potency is the fitted concentration of half-maximal effect.
Test [7] has as its target Estrogen receptor (Homo sapiens) (UniProt P03372). Nature of the test: qHTS assay to identify small molecule antagonists of the estrogen receptor alpha (ER-alpha) signaling pathway (AID 743069; active = well fitted curve in the direction sought with a large enough effect in the signal ratio in the repeat runs, not every such curve was filed as active; inconclusive = weak or mixed curves, or effect the other way; inactive = no such curve, though single readings can be large or run the other way; the % refers to the signal ratio). Summed up:
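Fluorescence intensity from a beta-lactamase FRET substrate served as the read-out. Cells: HEK293 with stably integrated ER-alpha-UAS-bla reporter. Agonist 17beta-estradiol was co-added with compounds; incubation 18 hr at 37C, substrate 2 hr at room temperature.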

Test [8] concerns thyroid hormone receptor (rat, GH3 cells). Nature of the test: qHTS assay to identify small molecule agonists of the thyroid receptor (TR) signaling pathway (AID 743066; calls by dose curve).
The nature of test [9]: qHTS assay to identify small molecule antagonists of the thyroid receptor (TR) signaling pathway (AID 743065). Note: nearly all actives have a fitted effect of over 55% in size. Note: potency is the fitted concentration of half-maximal effect. A digest of the protocol: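 Antagonism measured as loss of luciferase signal in GH3 cells stably carrying a TRE-luciferase reporter, co-treated with compound and T3 (1 nM final) for 23.5 h at 37 C. Viability was read in the same well by CellTiter-Fluor.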
% is set by controls: 0 for no effect and ±100 for the full control effect.

Sequence of Aromatase (Homo sapiens) (P11511 whole entry, looked up): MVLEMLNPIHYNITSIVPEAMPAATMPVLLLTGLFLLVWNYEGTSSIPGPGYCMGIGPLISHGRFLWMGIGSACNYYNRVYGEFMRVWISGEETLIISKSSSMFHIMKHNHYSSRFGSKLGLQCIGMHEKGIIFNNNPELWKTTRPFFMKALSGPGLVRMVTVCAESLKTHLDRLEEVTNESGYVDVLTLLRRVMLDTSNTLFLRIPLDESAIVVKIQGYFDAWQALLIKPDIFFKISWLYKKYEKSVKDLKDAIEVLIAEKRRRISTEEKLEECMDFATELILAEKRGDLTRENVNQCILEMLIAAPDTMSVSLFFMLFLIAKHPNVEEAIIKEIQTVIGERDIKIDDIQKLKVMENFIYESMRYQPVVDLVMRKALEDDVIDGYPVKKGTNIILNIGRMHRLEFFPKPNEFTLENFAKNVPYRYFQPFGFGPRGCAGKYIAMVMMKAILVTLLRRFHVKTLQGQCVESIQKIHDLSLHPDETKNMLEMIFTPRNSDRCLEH
Sequence of Estrogen receptor (Homo sapiens) (P03372 whole entry, looked up): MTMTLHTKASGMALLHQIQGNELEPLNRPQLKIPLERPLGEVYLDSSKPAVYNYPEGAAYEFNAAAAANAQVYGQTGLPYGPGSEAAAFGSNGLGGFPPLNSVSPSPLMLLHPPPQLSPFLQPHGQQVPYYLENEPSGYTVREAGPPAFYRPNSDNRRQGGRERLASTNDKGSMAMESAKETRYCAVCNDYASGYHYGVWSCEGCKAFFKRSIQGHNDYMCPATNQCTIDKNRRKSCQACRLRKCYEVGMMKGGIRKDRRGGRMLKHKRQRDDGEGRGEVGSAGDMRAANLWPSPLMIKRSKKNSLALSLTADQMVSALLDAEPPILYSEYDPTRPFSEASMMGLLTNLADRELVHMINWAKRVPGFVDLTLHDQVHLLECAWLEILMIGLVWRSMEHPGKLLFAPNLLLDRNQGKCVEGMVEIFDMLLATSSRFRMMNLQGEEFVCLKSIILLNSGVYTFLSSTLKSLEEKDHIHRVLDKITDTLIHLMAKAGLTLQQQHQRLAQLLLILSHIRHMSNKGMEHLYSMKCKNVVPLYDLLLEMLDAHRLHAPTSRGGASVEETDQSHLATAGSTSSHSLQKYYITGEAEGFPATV

With `CC(=O)Nc1ccc(CC(=O)O)cc1`, the Potency result in test [1], in test [2], in [3], in test [4], in [5] and in test [6] was “inactive” throughout. The Potency result with Aromatase (Homo sapiens) is “inactive”.

For `O=C(O)C1=NN(c2ccc(S(=O)(=O)O)cc2)C(=O)C1`, the Potency result in [1], in test [7], in test [2], in test [3], in test [4] and in test [5] was “inactive” each time. Also, the Potency result (in test [6]; in the test with Aromatase (Homo sapiens)) was “inactive” in each case.

For the compound `O=c1c(O)c(-c2ccc(O)c(O)c2)oc2cc(O)cc(O)c12`, the Potency result in [1] was “inactive and 30.9 µM (active)”; in [3] it was 24.6 µM [inconclusive] (active) [middle of 4 runs]; in test [4], 29.8 µM (active) and 68.7 µM (active). In addition, the Potency entry (in test [8]; in test [2]; in test [5]; in [6]; with Aromatase (Homo sapiens)) was “inactive” throughout. Also, the activation in test [4] was 18.1% [at 95 µM] (active).

As to `Cc1nnc(NS(=O)(=O)c2ccc(N)cc2)s1`, the Potency entry (in [2]; in test [3]; in test [4]; in test [5]; in [6]; with Aromatase (Homo sapiens)) was “inactive” each time.

As to `COc1ccccc1[N+](=O)[O-]`, the Potency entry (in test [1]; in test [9]; in [8]; in test [2]; in test [6]; with Aromatase (Homo sapiens)) was “inactive” throughout.

Regarding `Oc1ccc(Cc2ccccc2O)cc1`, the Potency entry (in test [1]; in test [8]; in test [2]; in [5]; in [6]; with Aromatase (Homo sapiens)) was “inactive” throughout. Moreover, the Potency in test [3] is 11.1 µM [inconclusive] (active) and 24.5 µM [inconclusive] (active); in [4], 9.81 µM (active) and 6.11 µM (active).

In the case of `CCOC(=O)CC(=O)OCC`, the Potency entry in test [1], in test [9], in [8] and in [6] was “inactive” in each case.

For `NC1CCCCC1N` (stereo not given), the Potency entry (in test [2]; in test [6]; with Aromatase (Homo sapiens)) was “inactive” throughout.

In the case of `O=C1OC(=O)c2c(Cl)c(Cl)c(Cl)c(Cl)c21`, the Potency entry (in test [1]; in test [9]; in test [8]; in [2]; in test [6]; in the test with Aromatase (Homo sapiens)) was “inactive” throughout.

With `Cc1ccc(Cl)cc1`, the Potency entry in [1], in [2], in [3], in test [4], in test [5] and in [6] was “inactive” each time. In addition, in the test with Aromatase (Homo sapiens), the Potency entry is “inactive”.

Consider `O=c1n(CCCN2CCN(c3cccc(Cl)c3)CC2)nc2ccccn12`, for which the Potency entry (in test [1]; in test [9]; in test [8]; in [2]; in test [6]; with Aromatase (Homo sapiens)) was “inactive” each time.

With `O=C(c1ccccc1)c1ccc(O)c(O)c1O`, the Potency entry (in test [8]; in test [2]; in test [5]; in [6]; with Aromatase (Homo sapiens)) was “inactive” in each case. Also, the Potency was 61.6 µM [inconclusive] (active) in [3] and 61.1 µM (active) in test [4].

In the case of `CC1=CC(=O)CC(C)(C)C1`, the Potency result (in test [1]; in test [9]; in [8]; in test [2]; in test [6]; in the test with Aromatase (Homo sapiens)) was “inactive” each time.

Consider `CCCCCCCCCCCCCC(=O)O`, for which the Potency result in test [1], in test [9], in test [8], in test [3], in test [4] and in test [5] was “inactive” each time. Further, the Potency entry (in test [6]; with Aromatase (Homo sapiens)) was “inactive” in each case.

Regarding `CCCN(CCC)C(=O)SCC`, the Potency entry in test [1], in test [9], in test [2], in test [3], in test [4] and in test [5] was “inactive” throughout. The Potency result (in test [6]; in the test with Aromatase (Homo sapiens)) was “inactive” throughout.

For `COc1ccc2cc3[n+](cc2c1OC)CCc1cc2c(cc1-3)OCO2`, the Potency result (in [1]; in [8]; in test [3]; with Aromatase (Homo sapiens)) was “inactive” throughout. The Potency was 61.6 µM (active) in test [9] and 26.6 µM (active) in test [5].

Take `Nc1nc(N)c2nc(-c3ccccc3)c(N)nc2n1`: the Potency in [9] was 55.1 µM (active) and 54.5 µM (active); in test [4], “inactive and 68.6 µM (active)”. Further, the Potency entry (in test [8]; with Aromatase (Homo sapiens)) was “inactive” each time.

For the compound `CCc1cccc(CC)c1N`, the Potency entry in test [9], in [8], in [7], in test [2], in test [3] and in test [4] was “inactive” throughout. Also, the Potency entry (in [5]; in test [6]; with Aromatase (Homo sapiens)) was “inactive” throughout.

Take `CC(C=O)Cc1ccc(C(C)(C)C)cc1` (stereo not given): in test [9], the Potency is 43.3 µM (active). Further, the Potency entry (in test [8]; in [2]; in test [6]; with Aromatase (Homo sapiens)) was “inactive” in each case.

Regarding `CC(=O)c1nccs1`, the Potency entry in test [9], in test [8], in test [7], in test [2], in [3] and in [5] was “inactive” in each case. Further, the Potency entry (in test [6]; with Aromatase (Homo sapiens)) was “inactive” throughout. The Potency result in test [4] is “inactive and 48.6 µM (active)”.

Regarding `CCCOCC(C)O` (stereo not given), the Potency result (in test [1]; in test [9]; in [8]; in [2]; in [6]; with Aromatase (Homo sapiens)) was “inactive” throughout.

With `C[Si](C)(C)N[Si](C)(C)C`, the Potency result in [1], in test [9], in [8], in test [4], in test [5] and in [6] was “inactive” throughout. For the same compound, the Potency entry with Aromatase (Homo sapiens) was “inactive”. Besides, the Potency in test [3] was 86.4 nM [inconclusive] (active) and inactive.

Consider `CC(=O)OC[C@H]1O[C@@](COC(C)=O)(O[C@H]2O[C@H](COC(C)=O)[C@@H](OC(C)=O)[C@H](OC(C)=O)[C@H]2OC(C)=O)[C@@H](OC(C)=O)[C@@H]1OC(C)=O`, for which the Potency result (in test [1]; in test [9]; in test [8]; in test [2]; in test [6]; with Aromatase (Homo sapiens)) was “inactive” in each case.

Take `CC1(C)[C@@H](O[C@H]2O[C@H](C(=O)O)[C@@H](O)[C@H](O)[C@H]2O[C@@H]2O[C@H](C(=O)O)[C@@H](O)[C@H](O)[C@H]2O)CC[C@]2(C)[C@H]3C(=O)C=C4[C@@H]5C[C@@](C)(C(=O)O)CC[C@]5(C)CC[C@@]4(C)[C@]3(C)CC[C@@H]12`: the Potency entry (in test [1]; in test [8]; in [2]; in test [6]; in the test with Aromatase (Homo sapiens)) was “inactive” throughout.

`COC(=O)OC`: the Potency result (in test [1]; in test [9]; in test [8]; in [2]; in test [6]; in the test with Aromatase (Homo sapiens)) was “inactive” throughout.

Take `N[C@@H](Cc1cc(I)c(Oc2ccc(O)c(I)c2)c(I)c1)C(=O)O`: the Potency result (in [2]; in test [6]; with Aromatase (Homo sapiens)) was “inactive” in each case. Also, the Potency was 9.51 µM [activator] (active) and inactive and 51 µM [fluorescent] (active) in test [3]; 37.1 µM (active) and 40.2 µM (active) in test [4]; 26.6 µM (active) and inactive and 8.02 µM (active) in test [5].

Consider `OCc1ccc(Cl)cc1Cl`, for which the Potency entry (in [1]; in [9]; in test [8]; in test [2]; in test [6]; with Aromatase (Homo sapiens)) was “inactive” in each case.

As to `COCN(COC)c1nc(N(COC)COC)nc(N(COC)COC)n1`, the Potency result in [1], in [2], in test [3], in test [4], in test [5] and in [6] was “inactive” throughout. In addition, the Potency result with Aromatase (Homo sapiens) is “inactive”.

Take `COc1cc(NC(=O)CC(C)=O)c(OC)cc1Cl`: the Potency entry in test [1], in test [8], in test [2], in test [3], in test [4] and in test [5] was “inactive” each time. Moreover, the Potency entry in test [6] is “inactive”. Also, in the test with Aromatase (Homo sapiens), the Potency result is “inactive and 12.2 µM (active)”.
